Results filed as inconclusive are left out. Active and inactive are the calls of the source. Calls come from the whole dose curve; as a rule, active = well fitted curve in the direction sought with a large enough effect in the repeat runs; inconclusive = weak or mixed curves; inactive = no such curve, though single readings can be large; an effect the other way counts as inactive or inconclusive.
Experiments:
[1] = Caspase-3/7 induction in HepG2 cells by small molecules, qHTS assay (AID 1346978); note: nearly all actives have a fitted effect of over 15% in size
Method in brief: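 Wild-type HepG2 cells, 2,000/well, settled 5 hr at 37 C and 5% CO2, then compound-treated for 17 hr; caspase-3/7 activity read by luminescent Caspase-Glo 3/7 after 30 min at room temperature.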

[2] = Caspase-3/7 induction in CHO-K1 cells by small molecules, qHTS assay (AID 1346980); note: nearly all actives have a fitted effect of over 15% in size
Method in brief: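 Wild-type CHO-K1 cells exposed to compounds for 17hr at 37 C, 5% CO2. Caspase-3/7 activity then measured by Caspase-Glo 3/7 luminescence after 30min at room temperature.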

[3] = Caspase-3/7 induction in HepG2 cells by small molecules, qHTS cell viability counter screen (AID 1346981); note: series mostly up to about 92 µM; nearly all actives have a fitted effect of over 30% in size
Method in brief: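 Wild-type HepG2 cells, 2,000/well, settled 5 hr at 37 C, 5% CO2 before compound addition. Viability read by CellTiter-Fluor fluorescence, reagent added after 16 hr compound exposure, then 1 hr at 37C, in the same wells as the caspase read.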

[4] = Caspase-3/7 induction in CHO-K1 cells by small molecules, qHTS cell viability counter screen (AID 1346979); note: nearly all actives have a fitted effect of over 35% in size; note: potency is the fitted concentration of half-maximal effect
Method in brief: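 Seeding: 1,500 CHO-K1 cells/well. Rest: 5hr, 37C. Treatment: compounds in DMSO, 16hr. Read: CellTiter-Fluor, 1hr, fluorescence.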

[5] = biological target: Nuclear receptor subfamily 1 group I member 2 (Homo sapiens) (UniProt O75469); assay: Human pregnane X receptor (PXR) small molecule agonists, qHTS assay (AID 1346982); note: nearly all actives have a fitted effect of over 35% in size; note: potency is the fitted concentration of half-maximal effect
Sequence of Nuclear receptor subfamily 1 group I member 2 (Homo sapiens) (O75469 whole entry, looked up): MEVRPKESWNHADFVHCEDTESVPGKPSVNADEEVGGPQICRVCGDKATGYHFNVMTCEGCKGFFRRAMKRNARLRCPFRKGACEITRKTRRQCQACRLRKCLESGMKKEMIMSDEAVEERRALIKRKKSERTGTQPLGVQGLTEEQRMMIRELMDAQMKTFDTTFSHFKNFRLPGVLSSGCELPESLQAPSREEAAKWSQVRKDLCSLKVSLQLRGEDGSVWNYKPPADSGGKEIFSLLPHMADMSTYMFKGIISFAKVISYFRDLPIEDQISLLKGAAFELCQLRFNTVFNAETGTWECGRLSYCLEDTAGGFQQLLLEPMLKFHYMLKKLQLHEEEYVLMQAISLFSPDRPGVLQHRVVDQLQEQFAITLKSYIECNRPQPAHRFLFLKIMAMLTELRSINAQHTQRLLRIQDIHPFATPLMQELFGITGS
Method in brief: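 PXR-Luc HepG2 reporter cells (CYP3A4-driven luciferase) in 5% charcoal-stripped FBS medium, plated 5 h before compound addition, then treated 24 h at 37C. Luciferase read by ONE-Glo luminescence after 30 min at room temperature.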

[6] = biological target: Cytochrome P450 2D6 (Homo sapiens) (UniProt P10635); assay: Cytochrome P450 Family 2 Subfamily D Member 6 (CYP2D6) small molecule antagonists: luciferase reporter qHTS assay (AID 1671196); note: nearly all actives have a fitted effect of over 50% in size; note: potency is the fitted concentration of half-maximal effect
Sequence of Cytochrome P450 2D6 (Homo sapiens) (P10635 whole entry, looked up): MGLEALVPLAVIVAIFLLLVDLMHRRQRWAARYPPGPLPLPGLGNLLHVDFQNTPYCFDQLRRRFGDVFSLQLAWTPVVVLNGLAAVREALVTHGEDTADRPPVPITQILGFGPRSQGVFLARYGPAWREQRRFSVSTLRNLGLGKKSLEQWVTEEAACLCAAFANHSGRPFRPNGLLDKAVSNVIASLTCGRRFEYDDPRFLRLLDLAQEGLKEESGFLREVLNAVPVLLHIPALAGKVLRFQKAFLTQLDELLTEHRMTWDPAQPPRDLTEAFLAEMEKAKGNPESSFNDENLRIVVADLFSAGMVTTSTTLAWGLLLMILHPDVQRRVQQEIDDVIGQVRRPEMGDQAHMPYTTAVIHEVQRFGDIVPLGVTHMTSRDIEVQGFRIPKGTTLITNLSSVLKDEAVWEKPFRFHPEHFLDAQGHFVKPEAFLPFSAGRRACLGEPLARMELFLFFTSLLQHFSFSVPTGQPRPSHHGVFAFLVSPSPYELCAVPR
Method in brief: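 Cell-free P450-Glo system: CYP2D6 with proluciferin substrate was pre-incubated with compound for 10 min, then reacted with NADPH regeneration for 1 h at room temperature. Luciferin product was detected after 20 min, and data were reported as relative luminescence units.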

[7] = biological target: Cytochrome P450 2C19 (Homo sapiens) (UniProt P33261); assay: Cytochrome P450 Family 2 Subfamily C Member 19 (CYP2C19) small molecule antagonists: luciferase reporter qHTS assay (AID 1671197); note: nearly all actives have a fitted effect of over 65% in size; note: potency is the fitted concentration of half-maximal effect
Sequence of Cytochrome P450 2C19 (Homo sapiens) (P33261 whole entry, looked up): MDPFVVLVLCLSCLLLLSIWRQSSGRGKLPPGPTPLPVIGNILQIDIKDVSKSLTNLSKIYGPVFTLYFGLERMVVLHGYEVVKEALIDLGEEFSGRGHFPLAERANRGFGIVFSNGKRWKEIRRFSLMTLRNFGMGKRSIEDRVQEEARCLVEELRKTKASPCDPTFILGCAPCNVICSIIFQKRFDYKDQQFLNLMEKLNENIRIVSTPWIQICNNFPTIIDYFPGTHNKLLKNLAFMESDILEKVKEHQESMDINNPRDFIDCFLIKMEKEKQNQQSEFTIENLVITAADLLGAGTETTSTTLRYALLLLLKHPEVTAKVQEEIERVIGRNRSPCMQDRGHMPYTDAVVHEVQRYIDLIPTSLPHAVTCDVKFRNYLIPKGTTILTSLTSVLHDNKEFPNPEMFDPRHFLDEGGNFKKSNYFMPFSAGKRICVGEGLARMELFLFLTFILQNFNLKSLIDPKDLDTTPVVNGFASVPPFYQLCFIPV
Method in brief: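 Quantitative high-throughput screen of the Tox21 library using CYP2C19 with proluciferin substrate. Reaction: NADPH regeneration, 37C, 1 h, after 10 min compound preincubation at room temperature. Readout: luminescence.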

[8] = biological target: Nuclear receptor subfamily 1 group I member 2 (Rattus norvegicus) (UniProt Q9R1A7); assay: Rat pregnane X receptor (rPXR) activation by small molecules, qHTS assay (AID 1346983); conditions: rPXR luciferase reporter cells, One-Glo luminescence, 24 h; max activation: hits give high values; note: nearly all actives have a fitted effect of over 20% in size
Sequence of Nuclear receptor subfamily 1 group I member 2 (Rattus norvegicus) (Q9R1A7 whole entry, looked up): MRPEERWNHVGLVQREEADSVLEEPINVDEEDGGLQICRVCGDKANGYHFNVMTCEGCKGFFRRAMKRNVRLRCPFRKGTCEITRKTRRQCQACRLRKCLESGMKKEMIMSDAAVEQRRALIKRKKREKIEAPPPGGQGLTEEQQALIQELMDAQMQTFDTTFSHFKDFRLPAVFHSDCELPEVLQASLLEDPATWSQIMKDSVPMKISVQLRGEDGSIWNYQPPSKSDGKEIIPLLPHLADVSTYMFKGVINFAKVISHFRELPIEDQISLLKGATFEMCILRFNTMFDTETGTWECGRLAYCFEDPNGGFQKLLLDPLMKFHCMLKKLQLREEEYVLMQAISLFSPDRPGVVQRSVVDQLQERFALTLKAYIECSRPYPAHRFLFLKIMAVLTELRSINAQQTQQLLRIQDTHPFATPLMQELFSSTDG
Method in brief: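 Cell-based rPXR activation assay: rPXR cells, 2,000 per well, rested 5hr at 37 C, then exposed to compounds in DMSO for 24 hr at 37 C. Luciferase activity read by One-Glo luminescence after 30 min at room temperature.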

[9] = biological target: Nuclear receptor subfamily 1 group I member 2 (Homo sapiens) (UniProt O75469); assay: CYP3A4 induction through human pregnane X receptor (PXR) by small molecules, qHTS assay (AID 1346984); note: nearly all actives have a fitted effect of over 40% in size
Method in brief: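 DPX-2 HepG2 cells carrying a PXR response element and CYP3A4-promoter luciferase construct, treated with compounds 24 hr at 37C. Then P450-Glo CYP3A4 Luciferin-IPA substrate (3uM final) for 3 hr at 37C, One-Glo added, luminescence read.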

[10] = biological target: Nuclear receptor subfamily 1 group I member 2 (Homo sapiens) (UniProt O75469); assay: Human pregnane X receptor (PXR) activation by small molecules, qHTS assay (AID 1346985); note: nearly all actives have a fitted effect of over 40% in size
Method in brief: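 DPX-2 cells (HepG2 co-transfected with a PXR response element and a CYP3A4-promoter luciferase construct) were seeded at 2,000 per well, rested 5 hr at 37C, then exposed to DMSO-dissolved compounds for 24 hr. Activation was read as luciferase luminescence.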
% is set by controls: 0 for no effect and ±100 for the full control effect.

NCC(=O)O
inactive: caspase activation [1] -0.745% [at 19 µM] | caspase-3/7 activation [2] -1.83% [at 19 µM] | activity change, negative = cytotoxicity [3] 4.32% [at 19 µM]

CN(C)c1ccc(C(c2ccccc2)c2ccc(N(C)C)cc2)cc1
inactive: Potency [1] | Potency [2]
active: Potency [4] 1.09 µM | Potency [5] 21.7 µM | Potency [6] 31.7 µM | Potency [7] 1.59 µM

CO[C@@H]1[C@H](OC(=O)/C=C/C=C/C=C/C=C/C(=O)O)CC[C@]2(CO2)[C@H]1[C@@]1(C)O[C@@H]1CC=C(C)C
inactive: Potency [1] | Potency [2] | Potency [3] | max activation [8] 0.0882% | Potency [9] | Potency [10]
active: Potency [5] 15.4 µM

CC(C)CC(=O)C1C(=O)c2ccccc2C1=O
inactive: Potency [1] | Potency [2] | Potency [6]
active: Potency [4] 61.1 µM

CC(COCCO)OCCO (stereo not given)
inactive: Potency [1] | Potency [4] | Potency [2] | Potency [3] | Potency [7]
active: Potency [6] 25.8 µM

CC(=O)c1cccc([N+](=O)[O-])c1
inactive: Potency [1] | Potency [2] | Potency [3] | Potency [5]

CCCCNc1ccc(C(=O)OCCOCCOCCOCCOCCOCCOCCOCCOCCOC)cc1
inactive: Potency [1] | Potency [2] | Potency [3] | Potency [5] | max activation [8] -3.41% | Potency [9] | Potency [10] | Potency [6]

COc1ccc(C(=O)Nc2nc3ccccc3c(NCc3ccccc3)c2C#N)cc1
active: Potency [4] 19.3 µM | Potency [5] 7.7 µM
inactive: Potency [1] | Potency [2] | Potency [6]

O=C(NCCO[N+](=O)[O-])c1cccnc1
inactive: Potency [1] | Potency [4] | Potency [2] | Potency [3] | max activation [8] -6.7%

Cn1c(=O)cc(Oc2ccc(F)cc2F)c2cnc(NCC(C)(C)O)nc21
inactive: Potency [1] | Potency [2] | Potency [3]
active: Potency [5] 43.3 µM

C/C(=C(\CCOP(=O)(O)O)SC(=O)c1ccccc1)N(C=O)Cc1cnc(C)nc1N
inactive: caspase activation [1] 0.0207% [at 8.39 µM] | caspase-3/7 activation [2] -0.786% [at 8.39 µM] | activity change, negative = cytotoxicity [3] 6.79% [at 8.39 µM]

CCCNCC(O)COc1ccccc1C(=O)CCc1ccccc1 (stereo not given)
inactive: Potency [1] | Potency [2] | Potency [3]

COCCCN1CCC(NC(=O)c2cc(Cl)c(N)c3c2OCC3)CC1
active: Potency [6] 3.89 µM
inactive: Potency [1] | Potency [4] | Potency [2] | Potency [3]

C=C1C(=C/C=C2\CCC[C@]3(C)[C@@H]([C@H](C)/C=C/[C@@H](O)C4CC4)CC[C@@H]23)C[C@@H](O)C[C@@H]1O
active: Potency [4] 18.8 µM | Potency [5] 16.8 µM
inactive: Potency [1] | Potency [2] | max activation [8] 5.08% | Potency [9] | Potency [10]

Cc1cc(N)c2cc(NC(=O)Nc3ccc4nc(C)cc(N)c4c3)ccc2n1
inactive: Potency [1] | Potency [2] | Potency [3]

c1ccc(C(O[C@H]2CCCN(CCc3ccc4c(c3)OCO4)C2)c2ccccc2)cc1
inactive: Potency [1] | Potency [4] | Potency [2]
active: Potency [6] 2.45 µM

Nc1ccccc1S(=O)(=O)c1ccccc1
inactive: Potency [1] | Potency [4] | Potency [2] | Potency [3] | Potency [6] | Potency [7]

CN(Cc1ccc(C(C)(C)C)cc1)Cc1cccc2ccccc12
active: Potency [6] 0.347 µM | Potency [7] 8.71 µM
inactive: Potency [1] | Potency [4] | Potency [2] | Potency [3] | max activation [8] 1.25%

CCc1c(C(=O)NN2CCCCC2)nn(-c2ccc(Cl)cc2Cl)c1-c1ccc(Br)cc1
active: Potency [4] 27.3 µM | Potency [5] 48.6 µM
inactive: Potency [1] | Potency [2] | Potency [6]

CC(C)Cc1ccc(C(C)C(=O)OCc2ccccn2)cc1 (stereo not given)
inactive: Potency [1] | Potency [2] | Potency [3] | Potency [5]

COc1cc(Cl)ccc1Oc1ccc(Cl)cc1Cl
inactive: Potency [1] | Potency [2] | Potency [3] | Potency [6]
active: Potency [5] 26.5 µM

CCCCCCCCCCCCCCCCCCOS(=O)(=O)O
inactive: Potency [1] | Potency [2] | Potency [3] | Potency [6]

Nc1cc(C(=O)O)c(O)c(S(=O)(=O)O)c1
inactive: Potency [1] | Potency [2] | Potency [3]
active: Potency [6] 35.1 µM

NC(=O)C(c1ccccc1)(c1ccccc1)[C@@H]1CCN(CCc2ccc3c(c2)CCO3)C1
active: Potency [6] 0.389 µM
inactive: Potency [1] | Potency [2] | Potency [3] | Potency [7]

CN(C)CCCN1c2ccccc2Sc2ccccc21
inactive: Potency [1] | Potency [2] | Potency [3] | max activation [8] -2.41%

CCCCCCCCCCO[C@@H]1O[C@H](CO)[C@@H](O)[C@H](O)[C@H]1O
inactive: Potency [1] | Potency [2] | Potency [3] | Potency [6]

O=C(O)c1nc(Cl)c(Cl)c(Cl)c1Cl
active: Potency [6] 28.3 µM
inactive: Potency [1] | Potency [2] | Potency [3] | Potency [5]

Nc1cccc([N+](=O)[O-])c1
inactive: Potency [1] | Potency [2] | Potency [3] | Potency [5] | Potency [6]
active: Potency [7] 69.5 µM

CC(=O)OC[C@H]1O[C@@H](n2ncc(=O)[nH]c2=O)[C@H](OC(C)=O)[C@@H]1OC(C)=O
inactive: Potency [1] | Potency [2] | Potency [3] | Potency [5] | max activation [8] -1.15% | Potency [9] | Potency [10] | Potency [7]
active: Potency [6] 4.36 µM

ClCCOCCOCCCl
inactive: Potency [1] | Potency [2] | Potency [3] | Potency [5] | Potency [6]

COc1ccc(C)cc1[N+](=O)[O-]
inactive: Potency [1] | Potency [2] | Potency [3] | Potency [5] | Potency [6]
